# Reference: PubChem BioAssay (NCATS)
# Results filed as inconclusive are left out. Values without a mark were called inactive. The source made the active and inactive calls. Calls follow the shape of the dose curve; as a rule, active = well fitted curve in the direction sought with a large enough effect; inconclusive = small, poorly fitted or top-dose-only effect, or another doubt; inactive = no such curve, though single readings can be large; an effect the other way counts as inactive or inconclusive.
# Columns and labels:
# [1] = Viability qHTS for spleen associated tyrosine kinase inhibitor (SYKi) naive MV4-11 cells (AID 1963823); also: nearly all actives have a fitted effect of over 40% in size
# Method in brief: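 Seeding of 500 SYKi-naive MV4-11 cells per well onto pre-dispensed compounds preceded a 72 hr incubation at 37 C. Luminescent CellTiter-Glo signal, read after 10 min at room temperature, reflected viable cells.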
# [2] = Cellular viability qHTS for adrenocortical cancer (ACC) cell line SW-13 (AID 1963989); conditions: SW-13 ACC cells viability, CellTiter-Glo, 48 h; activity (max response): hits give low values; also: nearly all actives have a fitted effect of over 65% in size;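 as to activity (max response): cells grown in serum-free medium with ITS supplement; % is scaled to controls: 0 for no effect and ±100 for the full control effect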
# Method in brief: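 SW-13 cells in ITS-supplemented serum-free DMEM were plated overnight, then exposed for 48 h at 37C to compound titrations (up to 46 uM final). Viability was read by CellTiter-Glo luminescence; four-parameter logistic fits gave IC50 and efficacy.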
# [3] = Cellular viability qHTS for adrenocortical cancer (ACC) cell line NCI-H295R (AID 1963990); also: nearly all actives have a fitted effect of over 60% in size
# Method in brief: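 Luminescent ATP read-out (CellTiter-Glo, 20 min RT) after 48 h drug exposure of NCI-H295R cells; a titration up to 46 uM final. Data normalized to doxorubicin (100% inhibition) and DMSO (0%); 4-parameter fit gives IC50, max response.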
# [4] = Viability qHTS for spleen associated tyrosine kinase inhibitor (SYKi) drug resistant MV4-11 cells (AID 1963824); also: nearly all actives have a fitted effect of over 35% in size
# Method in brief: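 SYK-inhibitor-resistant MV4-11 AML cells were seeded at 500 per well onto compound and cultured 72 hours (37 °C, 5% CO2). CellTiter-Glo was then added, and after 10 min at room temperature, luminescence gave viability.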
# Potency is read from the fitted curve at half-maximal effect.
compound,measurement,setting,value
CC1(C)CC[C@]2(NC(=O)C(C)(F)F)CC[C@]3(C)[C@H](C(=O)C=C4[C@@]5(C)C=C(C#N)C(=O)C(C)(C)[C@@H]5CC[C@]43C)[C@@H]2C1,Potency,[1],3.32 µM (active)
same,Potency,[2],4.47 µM (active)
same,Potency,[3],3.98 µM (active)
CCCC(C)C1(CC)C(=O)N=C(S)NC1=O (stereo unspecified),Potency,[1],inactive
same,activity (max response),[2],-0.902%
same,Potency,[3],inactive
CC(C)(N)Cc1ccccc1Cl,Potency,[1],inactive
same,activity (max response),[2],5.36%
same,Potency,[3],inactive
C1=C(c2cnc[nH]2)c2ccsc2CC1,Potency,[4],inactive
COC1CC(=O)C23C(=O)NC(CC(C)C)C2C(C)=C(C)C(OO)C3/C=C(\C)CCC(O)C1O (stereo unspecified),Potency,[4],7.96 µM (active)
CCOP(=S)(OCC)Oc1ccc2c(C)c(Cl)c(=O)oc2c1,Potency,[1],inactive
same,activity (max response),[2],7.58%
same,Potency,[3],inactive
CCCCCCCCCC(CC)c1ccc(S(=O)(=O)O)cc1 (stereo unspecified),Potency,[1],7.7 µM (active)
same,Potency,[2],31.6 µM (active)
same,Potency,[3],25.1 µM (active)
Cn1c(COP(=O)(NCCBr)NCCBr)cnc1[N+](=O)[O-],Potency,[1],10.5 µM (active)
same,activity (max response),[2],-13.5%
same,Potency,[3],inactive
C/C(=C\c1csc(C)n1)[C@@H]1C[C@@H]2O[C@]2(C)CCC[C@H](C)[C@H](O)[C@@H](C)C(=O)C(C)(C)[C@@H](O)CC(=O)O1,Potency,[1],0.0047 µM (active)
same,Potency,[3],0.0282 µM (active)
CN1C(=O)[C@@H](NC(=O)[C@H](CCC(F)(F)F)[C@H](CCC(F)(F)F)C(N)=O)N=C(c2ccccc2)c2ccccc21,Potency,[1],inactive
same,activity (max response),[2],-2.32%
same,Potency,[3],inactive
C[C@H]1O[C@@H](O[C@H]2CC[C@]3(CO)C4CC[C@]5(C)[C@@H](C6=CC(=O)OC6)CC[C@]5(O)[C@@H]4CC[C@H]3C2)[C@H](O)[C@H](O)[C@@H]1O[C@@H]1O[C@H](CO)[C@@H](O)[C@H](O)[C@H]1O (stereo partly specified),Potency,[4],0.544 µM (active)
